Source: PubChem BioAssay
Only some compounds are listed: those with a hit (about 4.3% of all), similar ones and a draw of the others.
NR3A LBD binder = NR3A (human) ligand-binding domain modulation. Tm shift relative to glycine control, % at 25 µM. 2.5% of 340,000 active. AID 1259313. NR3A LBD differential scanning fluorimetry, Tm shift; 0% = protein alone, 100% = glycine-bound protein;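 active = melting temperature shift of at least 10% of the positive control shift, at one fixed dose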
FAS TE block = inhibitors of human fatty acid synthase thioesterase domain; P49327; recombinant FAS-TE, OMFH fluorogenic substrate, fluorescence endpoint; inhibition, % at 15 µM; 0.67% of 360,000 active;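 active = compounds whose normalised, plate-corrected inhibition of enzyme fluorescence in the single-dose primary screen is 50% or more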
NadD inh = blocks S. aureus nicotinate mononucleotide adenylyltransferase; AID 602399; purified NadD enzyme, colorimetric absorbance read-out; 0.78% of 360,000 active; inhibition, % at 20 µM; in the data active = inhibition above about 26%
rCAG binder = r(CAG) repeat RNA binding. TO-PRO-1 dye displacement fluorescence. inhibition, % at 3 µM. 1.3% of 370,000 active. AID 651821;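 active = inhibition above the plate cutoff, the mean of all test compounds on that plate plus 3 SD, cut at about 35% in these data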;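 also: higher means more dye released from RNA so lower well fluorescence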
FAS-TE inh conf = confirmation of human fatty acid synthase thioesterase inhibitors. inhibition, % at 15 µM. AID 624325. recombinant FAS-TE, OMFH fluorogenic substrate, fluorescence. 45% of 2,300 active. shares compounds with FAS TE block;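 active = compounds inhibiting the enzyme by at least 50% at 15 µM in any one of the replicates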
Numbers stand for hits; i = inactive; nt = not tested or not shown.

SMILES	NR3A LBD binder	FAS TE block	NadD inh	rCAG binder	FAS-TE inh conf
O=C(COC(=O)c1cc([N+](=O)[O-])ccc1N1CCOCC1)Nc1ncc(Cl)cc1Cl	i	54	i	i	71
Cc1ccc(-c2cc(NC(=O)Cc3c(C)[nH]c4ccccc34)ccc2Nc2cccnc2)cc1	nt	nt	nt	i	nt
O=C(N/N=C/c1cn(-c2ccccc2)nc1-c1cccnc1)c1ccccc1	i	i	i	i	nt
CCOc1cc(OCC)cc(C(=O)O)c1	i	i	i	i	nt
CC(=O)N1N=C(c2ccc(Br)cc2)CC1c1cccc([N+](=O)[O-])c1 (stereo unspecified)	nt	62.4	i	i	48.8
COCc1cc(N2CCN(C(=O)OC(C)(C)C)C[C@@H]2C)ccc1N1CC[C@H](O)C1	nt	nt	nt	i	nt
CCC(C)n1c(SCC(=O)Nc2ccccc2C(F)(F)F)nc2ccsc2c1=O (stereo unspecified)	i	i	i	i	nt
CCN(Cc1ccccc1)C(=O)COC(=O)c1cc(Cl)nc(Cl)c1	i	55	i	i	66
O=C1[C@H]2C(c3ccccc3)=NN(c3ccccc3)[C@H]2C(=O)N1c1ccccc1	i	i	i	i	nt
CSc1nc2ccccc2n1Cc1cccc([N+](=O)[O-])c1	i	59	i	i	i
Cc1cccc(C(=O)Oc2ccccc2/C=N/NC(=O)c2ccc(NC(=O)C(C)(C)C)cc2)c1	i	66	i	i	i
CCOc1ccc(-n2c(COc3ccc(C)cc3)nnc2SCC(=O)c2ccc3ccccc3c2)cc1	nt	nt	nt	i	nt
O=C(C[C@H]1C[C@H](C(=O)N2CCOCC2)[C@@]2(CCC3CCCC3)c3[nH]c4ccc(Cl)cc4c3CCN2C1=O)NCCCn1ccnc1	i	55	i	i	i
CC(C)COc1ccc(C(=O)N/C(=C\c2cccc([N+](=O)[O-])c2)C(=O)O)cc1	i	62	i	i	77
O=C(N[C@H](C(=O)N1CCC[C@H]1C(=O)NC1CCCC1)C1CCCCC1)C1CC1	nt	nt	nt	i	nt
COC(=O)c1ccc2nc(-c3cccc(Cl)c3)c(Cc3ccccc3OC)n2c1	nt	i	i	i	nt
CC(=O)OCCNc1cc(Sc2nc3ccccc3[nH]2)c2nonc2c1[N+](=O)[O-]	i	76	i	i	72
O=C(NNc1cccc([N+](=O)[O-])c1)/C(=C\c1cccnc1)NC(=O)c1ccccc1	i	66	i	i	65
CCN(CC)S(=O)(=O)c1ccc(N2CCOCC2)c(NC(=O)c2ccc3ccccc3c2)c1	i	52	i	i	i
Cc1c(C(=O)N/N=C/c2c(O)ccc3ccccc23)nnn1-c1nonc1N	i	i	i	i	nt
CC(C)(C)C(=O)Nc1ccc(C(=O)N/N=C/c2ccccc2OC(=O)c2ccc(Cl)cc2)cc1	21	76	i	i	i
C[C@@H]1CN(C(=O)OC(C)(C)C)CCN1c1ccc(N2CCS(=O)(=O)CC2)c(C#N)c1	nt	nt	nt	i	nt
O=C(OCc1cn(Cc2ccc(Cl)cc2)nn1)N1CCCC1	nt	nt	nt	i	nt
O=C(Nc1ccc(C(=O)O)cc1)Nc1ccc([N+](=O)[O-])cc1	i	i	i	i	nt
CC(C)[C@H](NC(=O)OC(C)(C)C)c1nnc(S(=O)(=O)Cc2c(F)cccc2Cl)o1	i	83	i	i	82
SMILES	NR3A LBD binder	FAS TE block	NadD inh	rCAG binder	FAS-TE inh conf
O=C(/C=C/c1cc([N+](=O)[O-])ccc1OC(F)F)NCc1ccc(Cl)cc1	i	80	i	i	88
CCc1ccc([C@H]2[C@@H]3C(=O)C[C@@H]4C(=O)N(c5ccccc5)C(=O)[C@@H]4[C@@H]3CN2S(=O)(=O)c2ccc(C)cc2)cc1	nt	i	i	i	nt
Cn1c(SCc2c(Cl)cccc2Cl)nc(C(F)(F)F)cc1=O	i	52	i	i	i
O=C(C1CCC1)N1CCc2cc(S(=O)(=O)C3CCN(Cc4ccc(F)cc4)CC3)ccc21	nt	nt	nt	i	nt
O=C(CC1C[C@H](C(=O)N2CCOCC2)[C@@]2(CCC3CCCC3)c3[nH]c4ccccc4c3CCN2C1=O)NCCN1CCOCC1 (stereo partly specified)	i	76	i	i	87
COc1ccc(-c2csc(NC(=O)C3=NN(c4ccccc4)C(=O)CC3)n2)cc1	i	i	i	i	nt
C=C[C@@H]1c2ccccc2N(S(=O)(=O)c2ccc(C)cc2)[C@H](c2ccc(OC(C)=O)cc2)C1(C#N)C#N	i	62	i	i	i
O=C1C2ON(c3ccccc3)C(c3cccnc3)C2C(=O)N1c1ccc(Cl)c(Cl)c1 (stereo unspecified)	i	60	i	i	60
